Measurements: PubChem BioAssay AID2567 (National Center for Advancing Translational Sciences (NCATS), 2010)
Several values for one entry are separate records, joined by “and”; a condition that tells them apart may be missing. Equal entries are not always repeated. Inconclusive results are not listed. Activity calls are given as the source filed them. Calls follow the shape of the dose curve; as a rule, active = well fitted antagonist curve with a large enough effect in the main read-out, with a control signal flat; inconclusive = small, poorly fitted or top-dose-only effect; inactive = no such curve, though single readings can be large or run the other way.

Each compound was assayed against Neuropeptide S receptor (Homo sapiens) (UniProt Q6W5P4) (assay: Confirmation Concentration-Response Assay for Antagonists of the Neuropeptide S Receptor: Calcium Signal Transduction, SAR for Probe). Conditions: CHO-NPSR cells, NPS-induced calcium fluorescence, FDSS; series mostly up to 50.9 µM.
Neuropeptide S receptor (Homo sapiens), sequence (Q6W5P4 whole entry, looked up): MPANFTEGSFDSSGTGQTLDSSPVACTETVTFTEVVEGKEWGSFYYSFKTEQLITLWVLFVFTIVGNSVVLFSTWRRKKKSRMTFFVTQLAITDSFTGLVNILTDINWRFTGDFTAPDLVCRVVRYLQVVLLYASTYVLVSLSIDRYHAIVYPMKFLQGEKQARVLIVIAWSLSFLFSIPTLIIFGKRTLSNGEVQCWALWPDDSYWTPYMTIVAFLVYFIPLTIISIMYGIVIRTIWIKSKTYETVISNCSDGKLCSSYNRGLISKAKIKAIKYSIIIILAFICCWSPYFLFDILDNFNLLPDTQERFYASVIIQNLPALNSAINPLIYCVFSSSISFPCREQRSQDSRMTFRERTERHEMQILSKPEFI
Excerpt: NIH Chemical Genomics Center [NCGC] NIH Molecular Libraries Probe Production centers Network [MLPCN] MLPCN Grant: X01-DA026210-01 Assay Submitter (PI): Heilig, Markus Alexander NCGC Assay Overview: Neuropeptide S receptor (NPSR), previously known as GPR154, is a recently de-orphanized G protein coupled receptor. Its endogenous ligand is the 20 amino acids peptide Neuropeptide S (NPS). […] NPS and its receptor are found in various tissues. Specifically they are highly expressed in brain areas that have been implicated in modulation of arousal, stress and anxiety. Central administration of NPS in mice produces an unusual profile of activity by inducing wakefulness and arousal, while at the same time suppressing anxiety. Therefore, NPSR may represent a novel drug target for the treatment of sleep and anxiety disorders. To identify NPSR antagonists, we developed a cell-based assay with transfected NPS receptor. NPS can stimulate the production of cAMP as well as release intracellular calcium in Chinese hamster ovary cells stably expressing NPS receptor. This change in intracellular calcium can be detected using a calcium indicator dye on a calcium imaging plate reader system (FDSS).
NCGC Assay Protocol Summary: A Chinese hamster ovary (CHO) cell line stably expressing the NPS receptor (CHO-NPSR) was obtained from Dr. Heilig lab at NIAAA and maintained in F-12 Kaighn's media (Invitrogen, Carlsbad, CA, 21127) supplemented with 10 % FBS, 100 units/ml penicillin, 100 ug/ml streptomycin and 250 ug/ml geneticin at 37C, 5% CO2 in a humidified atmosphere. Before the assay, aliquots of cells were frozen and stored at -135C. The assay was performed on a FDSS-7000 kinetic plate reader in 1536-well format. For both agonist (1-220s) and antagonist (221-400s) phases, the maximums of kinetic fluorescence responses were converted separately into text files using the instrument's software data export utility. Data for agonist response were normalized to the controls for basal activity (DMSO only) and 100% activation (NPS). […] AC50 values were determined from concentration-response data modeled with the standard Hill equation. NPS 1536-well FDSS assay protocol: (1) Frozen CHO-NPSR cells were thaw, washed once with fresh media and resuspended in F-12 Kaighn's media supplemented with 10 % FBS, 100 units/ml penicillin and 100 ug/ml streptomycin. Cells were plated at 3 ul/well (1200 cells) to black, clear-bottom, tissue-culture treated 1536-well plates, and then cultured at 37C, 5 % CO2 for 16 to 30 hours. (2) Add 3 ul of calcium dye (from High Performance PBX Calcium Assay Kit, BD Biosciences). The calcium dye was prepared according to the manufactory's instruction. (3) Incubation at 37C, 5 % CO2 for 60 to 120 min. (4) Load plates to FDSS-7000. The following steps were performed on FDSS-7000. (5) Record fluorescent background (Ex 480 nm, Em 520-560 nm) for 10 s. (6) Add 23 nl/well of compound in DMSO solution. The final titration for each compound was between 0.6 nM and 46 uM. Record agonist response for 210 s. (7) Add 2 ul of stimulation reagent (1X HBSS buffer, 0.1% BSA, 60 nM NPS). Record antagonist response for 140 s. Keywords: MLSMR, MLPCN, NIH Roadmap, qHTS, NCGC, NPS, Neuropeptide S Antagonists

SMILES | Potency
Cc1c(P(=S)(c2ccccc2)c2ccccc2)c2ccccc2n1C | inactive
Cc1c(P(=S)(c2ccccc2)c2ccccc2)[n+]2ccccc2n1Cc1ccccc1 | 1.74 µM (active)
CNc1ccc2oc(C[C@H]3O[C@@]4(CC[C@H]3C)O[C@H]([C@H](C)C(=O)c3ccc[nH]3)[C@H](C)C[C@H]4C)nc2c1C(=O)O | 0.0158 µM (active)
Cc1c(P(=S)(c2ccccc2)c2ccccc2)[n+]2ccccc2n1C | 199 nM (active) and 251 nM (active) and 220 nM (active)
Cn1cc(P(=S)(c2ccccc2)c2ccccc2)c2ccccc21 | inactive
Cc1c(P(=S)(c2ccccc2)c2ccccc2)[n+]2ccccc2n1CCc1ccccc1 | 1.38 µM (active)
Cn1c(-c2ccccc2)c(P(=S)(c2ccccc2)c2ccccc2)c2ccccc21 | inactive
CCOC(=O)c1c(-n2c(C)cc(C=C3C(=O)NC(=S)NC3=O)c2C)sc2c1CCCC2 | 2 µM (active)
Cc1nc2ccccn2c1P(=S)(c1ccccc1)c1ccccc1 | 9.79 µM (active)
C=C1C(=O)O[C@@H]2C[C@@H](C)[C@@H]3C=CC(=O)[C@@]3(C)[C@@H](OC(=O)CC(=O)O[C@H]3[C@@H]4C(=C)C(=O)O[C@@H]4C[C@@H](C)[C@@H]4C=CC(=O)[C@]43C)[C@H]12 | 0.0891 µM (active)
Cc1c(P(=S)(c2ccccc2)c2ccccc2)[n+]2ccccc2n1CCCc1ccccc1 | 0.0552 µM (active)
S=P(c1ccccc1)(c1ccccc1)c1cnc2ccccn12 | 12.3 µM (active)
C=C(C=O)C[C@@H]1C[C@H](O)C2OC3C[C@]4(C)OC5/C=C\CC6OC7C(CC=CCC6OC5CCCC4OC3CC2O1)OC1CC2OC3CC(=O)OC3C[C@@H](C)C[C@@]2(C)OC1C[C@@H]7C (stereo partly drawn) | 0.501 µM (active)
S=P(c1ccccc1)(c1ccccc1)c1c[n+](Cc2ccccc2)c2ccccn12 | 6.93 µM (active)
S=P(c1ccccc1)(c1ccccc1)c1c(-c2ccccc2)[nH]c2ccccc12 | inactive
CC(=O)Nc1cc([As](=O)(O)O)ccc1O | inactive
C[C@H]1CCCC(=O)CCCCCc2cc(O)cc(O)c2C(=O)O1 | inactive
Cc1c(P(=S)(c2ccccc2)c2ccccc2)[n+]2ccccc2n1C/C=C/c1ccccc1 | 0.0438 µM (active)
